Data on twelve compounds can be found in PubChem BioAssay (NCI).

Some test systems named below: NCI-H23 lung; NCI-H226 lung; NCI-H322M lung; HOP-62 NSCLC; NCI-H460 lung; HOP-92 NSCLC; NCI-H522 lung; A549/ATCC NSCLC; 786-0 renal; COLO 205 colon.
Common to all, as to assay: NCI-60 one-dose screen, 48 h (100 = growth as untreated, 0 = no growth, -100 = all killed)
Holding throughout (details): 10 µM unless noted

“And” between values parts separate entries of the source, which are not always exact repeats. Equal values may be shown once. The panel holds about 83,000 compounds, 20% with a hit somewhere; the sample as a whole holds those more often.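 96-well plates, one dose, 48 hours. Percent growth reported; active if below 10.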 Values without a mark were called inactive. The source made the active and inactive calls.

For the compound `CN(C)C1CCN(C(=O)c2ccc(NC(=O)Nc3ccc(-c4nc(N5CCOCC5)c5cccn5n4)cc3)cc2)CC1`, the growth in the experiment on NCI-H23 lung was 15.5%; in the experiment on NCI-H226 lung, -7.75% (active); in the experiment with NCI-H322M lung, -9.27% (active); in the experiment on HOP-62 NSCLC it was -12.9% (active); in the experiment on NCI-H460 lung it was 6.48% (active); in the experiment on HOP-92 NSCLC, -31.2% (active). The growth in the experiment with NCI-H522 lung is 14.6%; with A549/ATCC NSCLC, 3.9% (active); in the experiment on 786-0 renal, -18.6% (active); in the experiment with COLO 205 colon, -3.31% (active).
Consider `COc1ccc(Oc2nc(Nc3ccc(N4CCOCC4)cc3)ncc2NC(=O)c2cccc(C(F)(F)F)c2)cc1`, for which the growth with NCI-H23 lung is 87.3%; in the experiment with NCI-H226 lung, 81.2%; with NCI-H322M lung it was 83.6%; in the experiment with HOP-62 NSCLC it was 94.4%; in the experiment with NCI-H460 lung, 70.2%; with HOP-92 NSCLC it was 76.7%. Also, the growth was 0.64% (active) in the experiment with NCI-H522 lung, 66% with A549/ATCC NSCLC, 87.8% in the experiment on 786-0 renal and 84.8% in the experiment on COLO 205 colon.
As for `C=C1CCC2C3(C)COC(c4ccc(NC(C)=O)cc4)OC3CCC2(C)C1C/C=C1/C(=O)OCC1O` (stereo not given), the growth in the experiment on NCI-H23 lung was 36.4%; in the experiment on NCI-H226 lung, 64.5%; in the experiment with NCI-H322M lung, 89%; with HOP-62 NSCLC it was 85.5%; with NCI-H460 lung, 66.2%; with HOP-92 NSCLC, 72.6%. For the same compound, the growth is 29.5% with NCI-H522 lung, 35.9% with A549/ATCC NSCLC, 57.1% in the experiment with 786-0 renal and 82.6% in the experiment with COLO 205 colon.
For `[Cu+].[NH-][C@H]1C[N-]C(=O)[C@H]([C@H]2CCN=C(N)N2)[N-]C(=O)/C(=C\NC(N)=O)[N-]C(=O)[C@H](CNC(=O)C[C@@H](N)CCCN)[N-]C(=O)[C@H](CO)[N-]C1=O`, the growth is 105% in the experiment on NCI-H23 lung; 105% in the experiment with NCI-H226 lung; 106% in the experiment on NCI-H322M lung; 94.8% in the experiment on HOP-62 NSCLC; 98.4% in the experiment on NCI-H460 lung; -8.71% (active) in the experiment on HOP-92 NSCLC. Besides, the growth in the experiment on NCI-H522 lung was 85.6%; in the experiment on A549/ATCC NSCLC it was 99.3%; in the experiment with 786-0 renal, 102%; with COLO 205 colon, 111%.
Regarding `COc1ccc(-c2ccccc2)cc1-c1c(Nc2cc(Cl)cc(Cl)c2O)c(=O)c1=O`, the growth in the experiment on NCI-H23 lung is 2.65% (active); in the experiment with NCI-H226 lung, 19.3%; in the experiment with NCI-H322M lung, 11.3%; in the experiment on HOP-62 NSCLC, 2.04% (active); in the experiment with NCI-H460 lung it was 7.61% (active); in the experiment on HOP-92 NSCLC, -24.5% (active). Also, the growth was -19.6% (active) in the experiment on NCI-H522 lung, 8.72% (active) with A549/ATCC NSCLC, 17.3% in the experiment on 786-0 renal and 48.1% with COLO 205 colon.
As to `CCNC(=O)Nc1ncccc1OCc1ccc(F)cc1`, the growth with NCI-H23 lung was 87.1%; with NCI-H226 lung, 106%; in the experiment with NCI-H322M lung, 105%; with HOP-62 NSCLC, 95.3%; in the experiment with NCI-H460 lung, 105%; in the experiment on HOP-92 NSCLC it was 108%. Moreover, the growth in the experiment with NCI-H522 lung was 86.2%; with A549/ATCC NSCLC, 99%; in the experiment with 786-0 renal it was 92.8%; with COLO 205 colon it was 115%.
As to `Cc1ccc(/C=C(\C#N)c2cc3ccccc3[nH]2)cc1`, the growth in the experiment with NCI-H23 lung was 66%; with NCI-H226 lung it was 95.3%; in the experiment on NCI-H322M lung, 87.7%; in the experiment on HOP-62 NSCLC, 49.5%; in the experiment with NCI-H460 lung, 30.6%; in the experiment on HOP-92 NSCLC, 51.1%. Further, the growth with NCI-H522 lung was 13.7%; in the experiment on A549/ATCC NSCLC, 49%; in the experiment on 786-0 renal, 72.7%; in the experiment on COLO 205 colon, 32.4%.
As for `COc1ccc(NC(=O)Nc2ccccc2CNc2nc(Nc3ccc(OCCN4CCCC4)cc3)ncc2Cl)cc1`, the growth is 43.1% in the experiment with NCI-H23 lung; 76.1% with NCI-H226 lung; 36.5% in the experiment with NCI-H322M lung; 6.02% (active) in the experiment with HOP-62 NSCLC; -70.9% (active) with NCI-H460 lung; 4.83% (active) in the experiment on HOP-92 NSCLC. In addition, the growth with NCI-H522 lung is -3.26% (active); in the experiment on A549/ATCC NSCLC, 18.4%; with 786-0 renal, -84% (active); in the experiment with COLO 205 colon it was 1.65% (active).
As for `CCCCn1c(C(=O)c2c[nH]c3ccccc23)n[nH]c1=S`, the growth in the experiment on NCI-H23 lung is 92.6%; in the experiment on NCI-H226 lung, 92.5%; with NCI-H322M lung, 96.7%; with HOP-62 NSCLC, 86%; in the experiment with NCI-H460 lung, 98.7%; with HOP-92 NSCLC it was 89.4%. Also, the growth was 83.3% with NCI-H522 lung, 92.3% with A549/ATCC NSCLC, 102% in the experiment with 786-0 renal and 106% in the experiment with COLO 205 colon.
On to `O=C(Oc1ccc(CO[N+](=O)[O-])cc1)c1ccccc1`, for which the growth in the experiment with NCI-H23 lung was -71.1% (active); with NCI-H226 lung, -96.5% (active); in the experiment on NCI-H322M lung, -88.1% (active); in the experiment on HOP-62 NSCLC it was -86.5% (active); with NCI-H460 lung, -65.3% (active); with HOP-92 NSCLC it was -88% (active). The growth with NCI-H522 lung was -67.2% (active); in the experiment with A549/ATCC NSCLC, -9.66% (active); in the experiment on 786-0 renal, -87.7% (active); in the experiment with COLO 205 colon, -74.2% (active).
On to `CC[C@@H]1NC(=O)[C@H]([C@H](O)[C@H](C)C/C=C/c2ccc(CN3C(=O)C(C)=C(C)C3=O)cc2)N(C)C(=O)[C@H](C(C)C)N(C)C(=O)[C@H](CC(C)C)N(C)C(=O)[C@H](CC(C)C)N(C)C(=O)[C@@H](C)NC(=O)[C@H](C)NC(=O)[C@H](CC(C)C)N(C)C(=O)[C@H](C(C)C)NC(=O)[C@H](CC(C)C)N(C)C(=O)CN(C)C1=O`, for which the growth in the experiment on NCI-H23 lung was 82.6%; with NCI-H226 lung it was 65%; in the experiment with NCI-H322M lung, 65.7%; in the experiment on HOP-62 NSCLC, 70.7%; in the experiment with NCI-H460 lung it was 80.7%; in the experiment on HOP-92 NSCLC it was 68.8%. The growth with NCI-H522 lung was 61.9%; with A549/ATCC NSCLC, 58.1%; with 786-0 renal, 97.6%; in the experiment with COLO 205 colon, 72.8%.
For `COc1cc(C(=O)c2ccccc2C(=O)O)c(OC)c2c1CCCC2`, the growth is 98.2% and 94.4% in the experiment with NCI-H23 lung; 108% in the experiment with NCI-H226 lung; 108% and 101% with NCI-H322M lung; 106% with HOP-62 NSCLC; 103% and 107% in the experiment with NCI-H460 lung; 95.8% in the experiment with HOP-92 NSCLC. The growth in the experiment on NCI-H522 lung was 106% and 145%; in the experiment on A549/ATCC NSCLC, 97.5% and 101%; with 786-0 renal, 94.2% and 97.6%; with COLO 205 colon, 114% and 108%.
